In PubChem BioAssay (NCI):
Values joined by “and” are separate entries in the source; they are usually repeats but may differ in a detail not shown here. Identical values can stand only once. The panel holds about 83,000 compounds, 20% with a hit somewhere; the sample as a whole holds those more often.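 Interpretation: 100, growth as untreated; towards 0, rising growth inhibition; 0, no net growth; 0 to -100, cell death. Compounds scoring below 10 were considered active.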 Active and inactive are the calls of the source.

Columns and labels:
Experiment in all cases: NCI-60 one-dose screen, 48 h (100 = growth as untreated, 0 = no growth, -100 = all killed)
Conditions in all cases: 10 µM unless noted
NCI-H23 lung = tested on: NCI-H23 lung
NCI-H226 lung = tested on: NCI-H226 lung
NCI-H322M lung = tested on: NCI-H322M lung
HOP-62 NSCLC = tested on: HOP-62 NSCLC
NCI-H460 lung = tested on: NCI-H460 lung
HOP-92 NSCLC = tested on: HOP-92 NSCLC
NCI-H522 lung = tested on: NCI-H522 lung
A549/ATCC NSCLC = tested on: A549/ATCC NSCLC
786-0 renal = tested on: 786-0 renal
COLO 205 colon = tested on: COLO 205 colon
DU-145 prostate = tested on: DU-145 prostate
K-562 leukemia = tested on: K-562 leukemia
MALME-3M melanoma = tested on: MALME-3M melanoma
MDA-MB-231 breast = tested on: MDA-MB-231 breast
RXF 393 renal = tested on: RXF 393 renal
SF-268 CNS = tested on: SF-268 CNS
SF-295 CNS = tested on: SF-295 CNS
SF-539 CNS = tested on: SF-539 CNS
UACC-257 melanoma = tested on: UACC-257 melanoma
M14 melanoma = tested on: M14 melanoma

Structure (SMILES) | growth (NCI-H23 lung) | growth (NCI-H226 lung) | growth (NCI-H322M lung) | growth (HOP-62 NSCLC) | growth (NCI-H460 lung) | growth (HOP-92 NSCLC) | growth (NCI-H522 lung) | growth (A549/ATCC NSCLC) | growth (786-0 renal) | growth (COLO 205 colon) | growth (DU-145 prostate) | growth (K-562 leukemia) | growth (MALME-3M melanoma) | growth (MDA-MB-231 breast) | growth (RXF 393 renal) | growth (SF-268 CNS) | growth (SF-295 CNS) | growth (SF-539 CNS) | growth (UACC-257 melanoma) | growth (M14 melanoma)
OCCN1CCN(CCCN2c3ccccc3Sc3ccc(Cl)cc32)CC1 | 66.4% (inactive) and 80.2% (inactive) | 96% (inactive) and 110% (inactive) | 64.2% (inactive) and 77.5% (inactive) | 61.4% (inactive) and 93.4% (inactive) | 64.3% (inactive) and 85.1% (inactive) | -2.25% (active) | 40.5% (inactive) and 57.5% (inactive) | 69.8% (inactive) and 93.3% (inactive) | 53.3% (inactive) and 71.3% (inactive) | -70.1% (active) and 73.3% (inactive) | 97.3% (inactive) and 95.7% (inactive) | 13% (inactive) and 22.7% (inactive) | 16.5% (inactive) and 67.3% (inactive) | 12.2% (inactive) and 81.6% (inactive) | 56.1% (inactive) and 55.3% (inactive) | 80.8% (inactive) and 71.9% (inactive) | 52.4% (inactive) and 67.9% (inactive) | 80.2% (inactive) and 83.4% (inactive) | -43% (active) and -5.63% (active) | -76.7% (active) and 50.1% (inactive)
CC(=O)NC(Cc1ccccc1)C(=O)Oc1ccc2ccccc2c1 (stereo not drawn) | 95.9% (inactive) and 86.5% (inactive) | 101% (inactive) and 106% (inactive) | 124% (inactive) and 108% (inactive) | 96.9% (inactive) and 94.7% (inactive) | 106% (inactive) and 107% (inactive) | 78% (inactive) and 84.9% (inactive) | 98.2% (inactive) | 94.7% (inactive) and 102% (inactive) | 110% (inactive) | 93.3% (inactive) and 105% (inactive) | 107% (inactive) and 109% (inactive) | 106% (inactive) and 113% (inactive) | 109% (inactive) | 104% (inactive) and 103% (inactive) | 113% (inactive) and 115% (inactive) | 100% (inactive) | 113% (inactive) | 91.6% (inactive) and 90% (inactive) | 104% (inactive) and 116% (inactive) | 109% (inactive) and 118% (inactive)
Cc1ccc2nc3c(nc2c1)-c1cccc2cccc-3c12 | 89.5% (inactive) | 86.3% (inactive) | 74.6% (inactive) | 101% (inactive) | 72.4% (inactive) | 89.8% (inactive) | 66.4% (inactive) | – | 105% (inactive) | 70.2% (inactive) | 86.4% (inactive) | 97.5% (inactive) | 124% (inactive) | 75.8% (inactive) | 85.2% (inactive) | 89.2% (inactive) | 102% (inactive) | 85.4% (inactive) | 106% (inactive) | 102% (inactive)
CCN(CC)CCc1nc(-c2ccccc2)no1 | 83.8% (inactive) and 102% (inactive) | 85.8% (inactive) and 104% (inactive) | 100% (inactive) and 102% (inactive) | 65.2% (inactive) and 98.6% (inactive) | 102% (inactive) and 113% (inactive) | 81.5% (inactive) and 109% (inactive) | 88.5% (inactive) | 97.5% (inactive) and 103% (inactive) | 89.5% (inactive) and 101% (inactive) | 109% (inactive) | – | 118% (inactive) | 86.2% (inactive) and 120% (inactive) | 67.6% (inactive) and 110% (inactive) | 74.5% (inactive) and 113% (inactive) | 79.9% (inactive) and 98.3% (inactive) | 105% (inactive) and 101% (inactive) | 83.5% (inactive) and 109% (inactive) | 87.2% (inactive) and 90.3% (inactive) | 87.9% (inactive) and 98.5% (inactive)
O=C(Nc1cccc(Cl)c1)c1cc2ccccc2cc1O | 4.9% (active) and 9.55% (active) | 45.8% (inactive) and 40.6% (inactive) | 15% (inactive) and -3.24% (active) | 37.7% (inactive) and 15.1% (inactive) | 5.98% (active) and 5.93% (active) | -30.8% (active) and -32.5% (active) | 1.12% (active) and 2.91% (active) | 20.7% (inactive) and 9.25% (active) | 53.6% (inactive) and 17.3% (inactive) | 104% (inactive) and 42.6% (inactive) | 22.1% (inactive) and 25.1% (inactive) | 25.8% (inactive) and 10.5% (inactive) | 2.77% (active) and -9.95% (active) | 27% (inactive) and -1.46% (active) | 18% (inactive) and 33% (inactive) | 21.2% (inactive) and 24.4% (inactive) | 13.5% (inactive) and 62.2% (inactive) | 28.4% (inactive) and 11.7% (inactive) | 5.37% (active) and -16.3% (active) | 48.4% (inactive) and 18.2% (inactive)
NC(=O)NO | 102% (inactive) and 62.3% (inactive) | 106% (inactive) and 74.1% (inactive) | 107% (inactive) and 77.1% (inactive) | 109% (inactive) and 73.2% (inactive) | 106% (inactive) and 62.3% (inactive) | 101% (inactive) and 60.6% (inactive) | 98.7% (inactive) and 82.7% (inactive) | 94.8% (inactive) and 53.4% (inactive) | 103% (inactive) and 59.7% (inactive) | 118% (inactive) and 87.4% (inactive) | 110% (inactive) and 56.7% (inactive) | 113% (inactive) and 77% (inactive) | 102% (inactive) and 57.8% (inactive) | 98.8% (inactive) and 84.4% (inactive) | 116% (inactive) and 25.5% (inactive) | 102% (inactive) and 70.4% (inactive) | 99.4% (inactive) and 50.3% (inactive) | 104% (inactive) and 47.4% (inactive) | 102% (inactive) and 44% (inactive) | 104% (inactive)
CC(C(=O)O)n1cc(C#N)c(=O)[nH]c1=O (stereo not drawn) | 108% (inactive) and 111% (inactive) | 93.3% (inactive) and 94.8% (inactive) | 112% (inactive) and 111% (inactive) | 92.5% (inactive) and 98.8% (inactive) | 115% (inactive) and 112% (inactive) | 93.2% (inactive) and 98.4% (inactive) | 98.8% (inactive) and 93.9% (inactive) | 103% (inactive) and 108% (inactive) | 119% (inactive) and 101% (inactive) | 103% (inactive) and 112% (inactive) | 124% (inactive) and 107% (inactive) | 104% (inactive) | 102% (inactive) and 116% (inactive) | 109% (inactive) and 103% (inactive) | 110% (inactive) and 115% (inactive) | 96.8% (inactive) and 99.7% (inactive) | 93.3% (inactive) and 102% (inactive) | 95.8% (inactive) and 102% (inactive) | 89% (inactive) and 108% (inactive) | 120% (inactive) and 107% (inactive)
CC(=O)c1ccccc1O | 103% (inactive) and 97.7% (inactive) | 102% (inactive) and 81.7% (inactive) and 104% (inactive) | 98.4% (inactive) and 89.7% (inactive) and 98.2% (inactive) | 101% (inactive) and 87.7% (inactive) and 103% (inactive) | 105% (inactive) and 107% (inactive) and 103% (inactive) | 83.7% (inactive) and 103% (inactive) | 108% (inactive) and 88.4% (inactive) and 111% (inactive) | 104% (inactive) and 81.9% (inactive) and 96.2% (inactive) | 104% (inactive) and 103% (inactive) and 101% (inactive) | 131% (inactive) and 106% (inactive) and 118% (inactive) | 112% (inactive) and 107% (inactive) and 116% (inactive) | 94.9% (inactive) and 95% (inactive) and 107% (inactive) | 101% (inactive) and 95% (inactive) and 114% (inactive) | 108% (inactive) and 99.3% (inactive) and 110% (inactive) | 101% (inactive) and 117% (inactive) and 129% (inactive) | 108% (inactive) and 99.6% (inactive) and 113% (inactive) | 108% (inactive) and 101% (inactive) and 105% (inactive) | 95.3% (inactive) and 103% (inactive) and 141% (inactive) | 109% (inactive) and 89.4% (inactive) and 96.1% (inactive) | 104% (inactive) and 98.3% (inactive) and 100% (inactive)
